Sampled rows, rich in hits. Any-hit rate of the full collection: about 13%.
KDM4E inh – qHTS Assay for Inhibitors of Human Jumonji Domain Containing 2E (JMJD2E) | Potency, µM (highest dose often 57.1 µM), for the others: at the highest dose activity change, negative = inhibition, actives largely listed as inhibitors | Lysine-specific demethylase 4E (Homo sapiens), B2RXH2 | JMJD2E catalytic domain, FDH-coupled NADH fluorescence (FDH is formaldehyde dehydrogenase) | AID 2147, 2009 | 1.6% of 230,000 active; active = well fitted inhibition curve with a large enough effect, not every such curve was filed as active; inconclusive = small, poorly fitted or top-dose-only effect, or another doubt; inactive = no such curve, though single readings can be large or run the other way;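 also: potency is read from the fitted curve at half-maximal effect; 0% = wells with enzyme and -100% = buffer wells without enzyme; nearly all actives have a fitted effect of over 50% in size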
Target sequence (B2RXH2 1-337 limits assumed): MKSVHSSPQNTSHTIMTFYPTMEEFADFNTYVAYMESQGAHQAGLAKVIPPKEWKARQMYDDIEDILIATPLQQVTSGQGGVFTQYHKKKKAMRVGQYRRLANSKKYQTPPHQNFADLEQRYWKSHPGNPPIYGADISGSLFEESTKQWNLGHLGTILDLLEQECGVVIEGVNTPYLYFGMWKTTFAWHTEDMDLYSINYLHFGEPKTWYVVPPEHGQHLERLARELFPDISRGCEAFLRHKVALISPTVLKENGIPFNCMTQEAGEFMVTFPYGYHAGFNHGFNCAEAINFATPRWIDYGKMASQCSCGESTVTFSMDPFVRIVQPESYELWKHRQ
miR-21 act – qHTS Assay for Modulators of miRNAs and/orActivators of miR-21; HeLa miR-21 FLuc reporter, luciferase, 48 h; Potency, µM (doses to about 38.3 µM), inactives show top-dose activity change, positive = activation, usual class: activators; AID 2288, 2010; 340,000 tested, under 10 active;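 also: % of control where 0% means no effect; miR-21 action dims this reporter so a rising signal means less miR-21 action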
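Luminescence from a firefly luciferase reporter carrying a miR-21 binding site downstream, stably expressed under a CMV promoter in HeLa cells that make miR-21 endogenously, reports miRNA modulation after 48 h compound exposure up to approximately 40uM final.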
LMNA splice mod – qHTS Assay for Modulators of Lamin A Splicing | HeLa LMNA splicing GFP/RFP minigene ratio, 48 h | Potency, µM (doses to about 46.1 µM), for the others: at the top dose ratio change, negative = inhibition, actives largely listed as inhibitors | 0.01% of 200,000 active; active = well fitted inhibition curve with a large enough effect in the signal ratio, with a control signal flat, not every such curve was filed as active; inconclusive = small, poorly fitted or top-dose-only effect, or effect the other way, or a change in a side signal; the % refers to the signal ratio; also: potency is read from the fitted curve at half-maximal effect; % is scaled to controls: 0 for no effect and ±100 for the full control effect
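S3 HeLa stable clones carrying a lamin A-EGFP splicing minigene plus DsRed2 were seeded at 600 cells/well in Opti-MEM with 2% FBS, pin-dosed and incubated 48 h at 37°C. Acumen cytometry (488 nm) gave the GFP/RFP total-intensity ratio.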
ALDH1A1 block – qHTS Assay for Inhibitors of Aldehyde Dehydrogenase 1 (ALDH1A1) | 7.3% of 220,000 active | AID 1030, 2008 | Purified ALDH1A1, NADH fluorescence, propionaldehyde substrate | Potency, µM (doses to about 75.3 µM), for inactives: at the top dose activity, negative = inhibition, hits mostly inhibitors | Aldehyde dehydrogenase 1A1 (Homo sapiens), P00352; active = well fitted inhibition curve with a large enough effect, not every such curve was filed as active; inconclusive = small, poorly fitted or top-dose-only effect, or another doubt; inactive = no such curve, though single readings can be large or run the other way;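 also: potency is read from the fitted curve at half-maximal effect; plate controls were no enzyme wells and a reference inhibitor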
Sfp PPTase inh – qHTS Assay for Inhibitors of Bacillus subtilis Sfp phosphopantetheinyl transferase (PPTase). 4'-phosphopantetheinyl transferase ffp (Bacillus subtilis), Q9F4F7. Biochemical Sfp PPTase activity, qHTS. Potency, µM, inactives show largest response in the series, negative = inhibition, hits mostly inhibitors. 3.5% of 310,000 active. AID 1490, 2009;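 also: the enzyme is Sfp with the accession as filed and its product quenches rhodamine fluorescence; potency is read from the fitted curve at half-maximal effect; 0% = enzyme reaction without inhibitor and -100% = no enzyme wells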
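Step 1, compound plus 15 nM Sfp-PPTase, 15 min, room temperature. Step 2, add rhodamine-CoA (5 uM) and BHQ-2-YbbR (12.5 uM). Step 3, read 525/598 nm fluorescence at 0 and 30 min.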
G9a inh – qHTS Assay for Inhibitors of Histone Lysine Methyltransferase G9a; Histone-lysine N-methyltransferase EHMT2 (Homo sapiens), Q96KQ7; G9a H3K9 monomethylation, AlphaScreen, 2 h; Potency, µM (highest dose often 102 µM), for inactives: at the top dose activity, negative = inhibition, most hits filed as inhibitors; 8.8% of 350,000 active; AID 504332, 2011; also: potency is read from the fitted curve at half-maximal effect; % is scaled to controls: 0 for no effect and ±100 for the full control effect; nearly all actives have a fitted effect of over 75% in size
Target sequence (Q96KQ7 913-1193 limits assumed): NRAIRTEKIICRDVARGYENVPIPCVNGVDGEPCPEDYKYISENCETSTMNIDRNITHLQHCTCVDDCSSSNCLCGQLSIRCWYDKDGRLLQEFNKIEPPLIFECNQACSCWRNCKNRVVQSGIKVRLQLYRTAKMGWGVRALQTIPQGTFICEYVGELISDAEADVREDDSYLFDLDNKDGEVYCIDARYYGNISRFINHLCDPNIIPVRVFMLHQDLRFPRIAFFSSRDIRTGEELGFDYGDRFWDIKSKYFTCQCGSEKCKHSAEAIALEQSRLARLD
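Methyltransferase reactions run at room temperature for 2 h (20 nM enzyme, 500 nM biotin-H3K9 peptide, 20 uM SAM) after a 15 min compound preincubation; product detected by AlphaScreen beads and anti-H3K9me1 antibody.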
Numbers without * were called inactive; ? = inconclusive; nt = no result given; ! = a repeat was not active; [ ] = dose if it differs, or a comment. Unless noted, calls follow the shape of the dose curve; as a rule, active = well fitted curve in the direction sought with a large enough effect; inconclusive = small, poorly fitted or top-dose-only effect, or another doubt; inactive = no such curve, though single readings can be large; an effect the other way counts as inactive or inconclusive.

SMILES	KDM4E inh	miR-21 act	LMNA splice mod	ALDH1A1 block	Sfp PPTase inh	G9a inh
O=C(CC12CC3CC(CC(C3)C1)C2)NC(=S)N1CCCCC1	?	1.4%	-2.2%	20µM*	-25.7%	11.2µM*
Cc1ccc(-n2nc(C)c3c(C)cc(=O)n(CC(=O)NC(C)c4ccccc4)c32)cc1 (stereo not given)	nt	1.1%	-4.5%[46 µM]	nt	nt	1.7%[59 µM]
O=C(O)COc1cccc(/C=C2/SC(=S)N(Cc3ccccc3)C2=O)c1	nt	-1.3%	nt	nt	1.1%	44.7µM*
COc1ccc(C2=NOC(C(=O)N3CCCc4ccccc43)C2)cc1 (stereo not given)	-0.3%	-23.2%	-2.8%	12.6µM*	4.3%	7.4%
COc1cc(OC)cc(C(=O)OCC(=O)Nc2ccc(N3CCCCC3)cc2)c1	0.6%	-3.7%	0.3%	-2.3%	1.5%	10µM*
O=S(=O)(c1ccc(C2=CSC3=NCCN23)cc1)N1CCOCC1	?	-1.5%	3.2%	15.8µM*	56.2µM*	?
Cc1ccc(/C=C/c2onc(C)c2S(=O)(=O)N2CCC(C(=O)NCc3ccc(OC(C)C)cc3)CC2)cc1	nt	-2.9%	0.8%[46 µM]	nt	nt	6.0%[59 µM]
CCOC(=O)C1CCN(C2=C(NS(=O)(=O)c3ccc(Cl)cc3)C(=O)c3ccccc3C2=O)CC1	-3.2%	-3.7%	nt	nt	6.3%	4.47µM*
CCOC(=O)c1ccc(S(=O)(=O)Nc2cc(C(=O)O)ccc2Cl)cc1	?	3.1%	?	3.16µM*	?	7.94µM*
COC(=O)c1ccc(C2/C(=C(\O)c3ccc4c(c3)OCCO4)C(=O)C(=O)N2c2nnc(C)s2)cc1 (stereo not given)	nt	-11.2%	nt	nt	-1.1%	44.7µM*
O=C(NC1CC1)c1sc2ccccc2c1Cl	nt	-52.9%	nt	nt	7.0%	-5.7%
C=CCCCCCCCCC(=O)OC	nt	nt	?	nt	21.8%	16.9%[59 µM]
CCOc1ccc(NC(=S)NCc2ccc3c(c2)OCO3)cc1	0.6%	-11.3%	nt	nt	-13.0%	10µM*
COc1ccc(CCNC(=O)C2CC(c3cccc([N+](=O)[O-])c3)=NO2)cc1 (stereo not given)	-0.7%	-41.1%	?	?	7.8%	22.6%[59 µM]
COC(=O)c1cc2sccc2n1Cc1nc(-c2ccc(C)cc2)oc1C	nt	-1.4%	nt	nt	nt	?
NC(N)=NS(=O)(=O)c1ccc(NC(=S)NC(=O)Cc2ccc(Cl)cc2)cc1	nt	0.4%	nt	nt	-13.7%	nt
CCCc1cnc2c(c1SCC(=O)N1CCC(C)CC1)c(=O)n(C)c(=O)n2C	nt	7.7%	-4.9%[46 µM]	nt	nt	4.0%[59 µM]
S=c1[nH]nc(-c2cc(-c3ccco3)[nH]n2)n1-c1ccccc1	?	-10.6%	0.2%[0.0737 µM]	?	89.1µM*	-20.1%[0.501 µM]
Cc1cc(C)c2c(=O)cc(C(=O)Nc3sc4c(c3C#N)CCCC4)oc2c1	nt	-1.3%	nt	nt	nt	-0.6%[59 µM]
CCC(=O)OC1C2CC3=C4CC(=O)OC(c5ccoc5)[C@]4(C)CCC3[C@@](C)(C2=O)C(CC(=O)OC)C1(C)C (stereo not given in full)	0.3%	nt	nt	7.8%	-0.5%	-23.6%[2.33 µM]
CCC(C)N(CCNC(=O)CC1Oc2ccc(C)cc2NC1=O)C1CCCCC1 (stereo not given)	2.0%	-3.5%	4.0%	-4.2%	-2.3%	50.1µM*
Cc1ccc2c(c1)/C(=C/c1ccccc1)C(=O)N2	nt	15.6%	nt	nt	-9.0%	13.1%
Cn1cccc1C(=O)N1CCC2(CCN(Cc3ccccc3)CC2)CC1	nt	nt	nt	1.4%	20.5%	-6.6%[12.7 µM]
Cc1cc2ccc(C)c(C)c2nc1SCC(=O)c1cccs1	?	11.5%	3.1%	-4.0%	-9.3%	97.1%[59 µM]
CC/C(=C\C(=O)c1cccnc1)Nc1ccc(C)c(C)c1	-4.1%	-18.3%	12.7%	?	0.4%	39.8µM*
SMILES	KDM4E inh	miR-21 act	LMNA splice mod	ALDH1A1 block	Sfp PPTase inh	G9a inh
CCc1cccc(NC(=O)Nc2cccs2)c1	7.4%	-26.6%	-14.4%	-2.0%	31.6µM*	12.6µM*
Cc1ccn2c(Nc3ccc(C(C)C)cc3)c(-c3cccs3)nc2c1	nt	-51.1%	nt	nt	nt	?
CCCn1nnnc1NCc1ccccc1Cl	nt	-4.5%	nt	nt	19.6%	12.2%
C=CCn1c(-c2cccc(OCC)c2)n[nH]c1=S	?	-10.0%	nt	-4.4%	-4.1%	8.91µM*
Cc1ccc2cc(C)c3nnc(SCC(=O)N4CCN(C(=O)c5ccco5)CC4)n3c2c1	?	0.2%	-10.9%	?	13.7%	50.1µM*
CN1C(=O)/C(=C2/C=Cc3ccccc3N2CCCS(=O)(=O)O)SC1=S	-4.1%	-4.0%	3.5%	-15.3%	-17.3%	?
CCOC(=O)c1cnc(-n2nc(C)cc2C)[nH]c1=O	?	1.0%	nt	nt	50.1µM*	-4.3%
O=C(Nc1nnc(S(=O)(=O)N2CCCc3ccccc32)s1)c1cccc(Cl)c1	nt	-0.5%	?	nt	nt	-9.8%[59 µM]
COc1ccc(C2C(C(=O)c3ccc(C)o3)=C(O)C(=O)N2Cc2cccnc2)cc1 (stereo not given)	nt	-4.3%	nt	nt	-3.5%	50.1µM*
O=C(O)c1sccc1Oc1ccc(NS(=O)(=O)c2ccccc2)cc1	nt	-0.8%	nt	nt	3.5%	10.0%
CCOC(=O)c1cc(C)n(CC2CCC(C(=O)Nc3ccc(C(=O)OC)cc3)CC2)c1C (stereo not given)	nt	12.5%	nt	nt	nt	3.1%[59 µM]
COc1ccc(C(=O)/C=C/c2cc(OC)c(O)c(OC)c2)c(F)c1	0.8%	?	?	?	79.4µM*	8.91µM*
CCO[C@H]1OC(C(=O)NCc2ccccc2)=C[C@@H](c2ccc3c(c2)OCO3)[C@@H]1CCCO	7.9%	-2.8%	nt	7.5%	-0.2%	8.6%[59 µM]
COc1cc([N+](=O)[O-])ccc1-c1ccc(/C=N/NC(=O)c2ccccc2O)o1	3.0%	-14.9%	nt	nt	4.0%	?
S=c1[nH]nc(Nc2cccc3ccccc23)s1	25.1µM*	-36.4%	nt	nt	39.8µM*	0.316µM*
Cc1ccccc1/C=C1\SC(=S)N(/N=C/c2cc([N+](=O)[O-])ccc2O)C1=O	-28.9%	-10.6%	nt	0.398µM*	-13.6%	44.7µM*
Nc1cc(N)cc(-c2nc3ccccc3[nH]2)c1	-24.0%	-18.6%	-9.1%	?	-19.1%	22.4µM*
O=c1cccccc1NCc1ccccc1	-7.4%	-20.5%	4.3%	-5.7%	22.4µM*	10µM*
COC(=O)c1ccc(-n2c(C)cc(-c3csc(NC(=O)c4ccc(S(=O)(=O)N(C)C)cc4)n3)c2C)cc1	?	2.2%	?	?	7.1%	-1.1%[59 µM]
